A short description of experiment [1]: A CellTox Green Cytotoxicity Assay to monitor cytotoxicity in HEK293 cells - 32 hour (AID 1224881). Further: nearly all actives have a fitted effect of over 40% in size. Further: potency means the concentration at half of the fitted maximal effect. An outline of the steps: (§1)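 HEK293 cells premixed with CellTox Green dye were seeded at 600 cells/well and left 5 h at 37 C/5% CO2 before pin transfer of 23 nL compound in DMSO. Fluorescence from dye bound to dead-cell DNA was read during 40 h treatment.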
Experiment [2] can be described thus: A CellTox Green Cytotoxicity Assay to monitor cytotoxicity in HepG2 cells - 0 hour (AID 1224882). Further: nearly all actives have a fitted effect of over 35% in size. An outline of the steps: (§2)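 HepG2 cells were seeded together with the CellTox Green dye at 600 cells/well, left 5 h at 37 C/5% CO2, then given compounds in DMSO. Fluorescence from dye bound to dead-cell DNA was read repeatedly over 40 h of treatment at 37 C.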
Experiment [3] is described as follows: A CellTox Green Cytotoxicity Assay to monitor cytotoxicity in HEK293 cells - 8 hour (AID 1224884). Further: nearly all actives have a fitted effect of over 35% in size. The method, boiled down:
as §1

A short description of experiment [4]: qHTS RealTime-Glo MT Cell Viability Assay in HepG2 cells - 16 hour (AID 1224885). Further: nearly all actives have a fitted effect of over 50% in size. Further: potency means the concentration at half of the fitted maximal effect. An outline of the steps: (§3)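 Cells + NanoLuc/prosubstrate dispensed (600 cells/well) → 5 h at 37 C/5% CO2 → compounds in DMSO transferred → 40 h incubation at 37 C, luminescence read at 0, 8, 16, 24, 32, 40 h.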
Experiment [5] in a line: qHTS RealTime-Glo MT Cell Viability Assay in HEK293 cells - 24 hour (AID 1224886). Further: nearly all actives have a fitted effect of over 50% in size. Further: potency means the concentration at half of the fitted maximal effect. An outline of the steps: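 Tox21 10K qHTS, HEK293, 600 cells/well, RealTime-Glo reagent co-dispensed with cells; 5 h preincubation, compound by pintool, 37 C, luminescence at 0–40 h.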
In general terms: Quantitative high-throughput screening tests each substance at several concentrations.

Experiment [6] is described as follows: qHTS RealTime-Glo MT Cell Viability Assay in HEK293 cells - 8 hour (AID 1224887). Further: nearly all actives have a fitted effect of over 50% in size. Further: potency means the concentration at half of the fitted maximal effect. The method, boiled down:
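HEK293 cells mixed with RealTime-Glo reagents (NanoLuc plus cell-permeant prosubstrate) at 600 cells/well, preincubated 5 h at 37 C/5% CO2, then given 23 nL compound in DMSO. Nonlytic luminescence from viable cells was read at 0, 8, 16, 24, 32 and 40 h.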

Experiment [7] is described as follows: A CellTox Green Cytotoxicity Assay to monitor cytotoxicity in HEK293 cells - 16 hour (AID 1224888). Further: nearly all actives have a fitted effect of over 35% in size. Further: potency means the concentration at half of the fitted maximal effect. An outline of the steps: as §1
Experiment [8] can be described thus: qHTS RealTime-Glo MT Cell Viability Assay in HepG2 cells - 0 hour (AID 1224889). Further: nearly all actives have a fitted effect of over 50% in size. Further: potency means the concentration at half of the fitted maximal effect. An outline of the steps: as §3
The nature of experiment [9]: A CellTox Green Cytotoxicity Assay to monitor cytotoxicity in HepG2 cells - 32 hour (AID 1224883). Further: nearly all actives have a fitted effect of over 50% in size. Further: potency means the concentration at half of the fitted maximal effect. An outline of the steps: as §2
A short description of experiment [10]: A CellTox Green Cytotoxicity Assay to monitor cytotoxicity in HepG2 cells - 8 hour (AID 1224890). Further: nearly all actives have a fitted effect of over 45% in size. Further: potency means the concentration at half of the fitted maximal effect. An outline of the steps:
as §2

The record followed here is PubChem BioAssay (Tox21).

Inconclusive results are not listed. A structure can be active in one record and inactive in another. Calls of active or inactive are those of the source. The call rests on the fitted dose curve; in most records, active means well fitted curve in the direction sought with a large enough effect in the repeat runs; inconclusive means weak or mixed curves; inactive means no such curve, though single readings can be large; an effect the other way counts as inactive or inconclusive.

As to `N#Cc1sc2c(=O)c3ccccc3c(=O)c=2sc1C#N`, the Potency is 13.8 µM (active) in experiment [1]; 9.77 µM (active) in experiment [4]; 15.5 µM (active) in experiment [5]; 6.92 µM (active) in experiment [6]; 43.6 µM (active) in experiment [7]; 21.9 µM (active) in [8]. Moreover, the Potency result in experiment [2] and in experiment [3] was “inactive” in each case.
On to `CC(C)N(C(=O)CCl)c1ccccc1`, for which the Potency entry in experiment [1], in experiment [2], in experiment [3], in experiment [6], in experiment [7] and in [8] was “inactive” in each case. Besides, in experiment [10], the Potency entry was “inactive”. In addition, the Potency in [9] and in experiment [5] was 49 µM (active) in each case.
Regarding `[O-][Cl+3]([O-])([O-])O`, the Potency result in experiment [1], in [2], in [3], in [4], in experiment [5] and in [6] was “inactive” in each case. For the same molecule, the Potency result in experiment [7] and in [10] was “inactive” throughout.
Take `O=C(Cl)c1ccccc1F`: the Potency entry in [1], in experiment [2], in [3], in [4], in [5] and in experiment [6] was “inactive” in each case. The Potency entry in experiment [7], in [8] and in experiment [10] was “inactive” each time.
Turning to `COC(=O)C(C)N(C(=O)c1ccco1)c1c(C)cccc1C` (stereo not given), the Potency entry in experiment [1], in experiment [2], in experiment [3], in experiment [4], in experiment [5] and in experiment [6] was “inactive” each time. The Potency entry in experiment [7], in experiment [8] and in experiment [10] was “inactive” each time.
Turning to `C[C@]12C/C(=C/O)C(=O)C[C@@H]1CC[C@@H]1[C@@H]2CC[C@@]2(C)[C@H]1CC[C@]2(C)O`, the Potency is 44.1 µM (active) and inactive in [1]; 49.4 µM (active) and inactive in experiment [5]. Also, the Potency result in [2], in experiment [3], in [4], in experiment [6], in [7] and in experiment [10] was “inactive” throughout.
Regarding `C=Cc1cccc(CCl)c1`, the Potency entry in [1], in experiment [2], in [9], in [4], in experiment [5] and in experiment [6] was “inactive” each time. Moreover, the Potency entry in experiment [8] and in experiment [10] was “inactive” in each case.
Turning to `O=[N+]([O-])c1ccc(CCl)cc1`, the Potency entry in experiment [1], in experiment [2], in experiment [3], in [4], in experiment [5] and in experiment [6] was “inactive” in each case. The Potency entry in experiment [7], in experiment [8] and in experiment [10] was “inactive” each time.
On to `C1=CCC=C1`, for which the Potency entry in experiment [1], in [2], in experiment [9], in experiment [3], in experiment [6] and in [7] was “inactive” throughout. Further, the Potency result in experiment [8] and in experiment [10] was “inactive” in each case.
On to `CN(C)CCc1c[nH]c2ccccc12`, for which the Potency result in experiment [1], in [2], in [3], in experiment [4], in experiment [5] and in [6] was “inactive” throughout. The Potency entry in experiment [7], in [8] and in [10] was “inactive” each time.
In the case of `COc1ccc2[nH]cc(CCN(C(C)C)C(C)C)c2c1`, the Potency result in experiment [1], in experiment [2], in experiment [3], in experiment [4], in experiment [5] and in experiment [6] was “inactive” each time. The Potency entry in [7], in experiment [8] and in experiment [10] was “inactive” each time.
For the molecule `CCC1(CC)C(=O)N=C(O)NC1=O`, the Potency result in experiment [1], in experiment [2], in [3], in [4], in experiment [5] and in [6] was “inactive” each time. Also, the Potency entry in experiment [7], in [8] and in experiment [10] was “inactive” each time.
As to `CC(O)C(=O)[O][Hg][c]1ccccc1` (stereo not given), the Potency in experiment [1] was 3.09 µM (active); in [9], 2.19 µM (active); in experiment [4], 2.19 µM (active); in experiment [5], 0.977 µM (active); in experiment [6] it was 1.55 µM (active); in [7] it was 24.5 µM (active). Moreover, the Potency in experiment [10] was 2.75 µM (active). Moreover, the Potency entry in experiment [2] and in experiment [8] was “inactive” in each case.
As to `C[C@H]1[C@H](c2ccc(Cl)cc2)SC(=O)N1C(=O)NC1CCCCC1`, the Potency entry in experiment [1], in [2], in [9], in experiment [4], in experiment [7] and in experiment [8] was “inactive” each time. In [10], the Potency result was “inactive”. Besides, the Potency in experiment [5] was 43.6 µM (active); in experiment [6], 38.9 µM (active).
With `CC(=O)O.CC(=O)O.CC(=O)O.CC(=O)O.CC(=O)O.CC(=O)O.CC(=O)O.O.O.[Cr].[Cr].[Cr]`, the Potency entry in experiment [1], in experiment [2], in experiment [3], in experiment [4], in experiment [5] and in experiment [6] was “inactive” in each case. The Potency result in [7], in experiment [8] and in [10] was “inactive” in each case.
`CCCCON=O`: the Potency entry in experiment [1], in [2], in experiment [3], in experiment [4], in experiment [5] and in experiment [6] was “inactive” in each case. Moreover, the Potency result in [7] and in experiment [8] was “inactive” each time.
For the molecule `[C-]1=CC=CC1.[Cl][Zr+2][Cl].c1cc[cH-]c1`, the Potency entry in [1], in experiment [2], in experiment [9], in experiment [3], in experiment [7] and in experiment [8] was “inactive” throughout. In addition, the Potency result in experiment [10] is “inactive”.
As to `[O]=[Cr][O][Cr]=[O]`, the Potency entry in experiment [1], in [2], in [3], in [4], in experiment [5] and in [6] was “inactive” throughout. The Potency entry in experiment [7] was “inactive”.
On to `CC(C)NCC(O)c1ccccc1Cl` (stereo not given), for which the Potency entry in experiment [1], in [2], in experiment [3], in [4], in [5] and in experiment [6] was “inactive” each time. The Potency entry in experiment [7], in experiment [8] and in experiment [10] was “inactive” in each case.
In the case of `CCCN`, the Potency result in experiment [1], in experiment [2], in [3], in experiment [4], in [5] and in experiment [6] was “inactive” throughout. Moreover, the Potency result in experiment [7], in experiment [8] and in experiment [10] was “inactive” throughout.
With `CCOC(=O)Cc1ccccc1`, the Potency entry in [1], in [2], in experiment [3], in experiment [4], in experiment [5] and in experiment [6] was “inactive” each time. For the same molecule, the Potency result in experiment [7], in experiment [8] and in [10] was “inactive” in each case.
For `Oc1cc(Cl)c(Cl)c(Cl)c1Cl`, the Potency result in experiment [1], in experiment [2], in experiment [3], in experiment [4], in experiment [7] and in experiment [8] was “inactive” in each case. Further, the Potency entry in experiment [10] was “inactive”. In experiment [5], the Potency was 47.8 µM (active).
As to `O=P(Cl)(Cl)Cl`, the Potency entry in experiment [2], in [9], in [3], in [4], in [5] and in experiment [6] was “inactive” each time. Further, the Potency entry in experiment [7], in experiment [8] and in experiment [10] was “inactive” in each case.
Take `Cc1cc(C2CC2)nc(Nc2ccccc2)n1`: the Potency entry in [1], in experiment [2], in [3] and in [7] was “inactive” each time. In addition, the Potency is 24.5 µM (active) in experiment [5] and 21.9 µM (active) in [6].
Regarding `CO/N=C(/C1=NOCCO1)c1ccccc1Oc1ncnc(Oc2ccccc2Cl)c1F`, the Potency entry in experiment [1], in experiment [2], in experiment [3], in experiment [5], in [6] and in [7] was “inactive” each time. Further, the Potency entry in experiment [8] and in experiment [10] was “inactive” each time.
